# PubChem BioAssay AID894 (National Center for Advancing Translational Sciences (NCATS), 2007)
# About 6,500 (4.3%) of roughly 150,000 compounds were called active. About 12% were inconclusive and are not listed. Calls follow the shape of the dose curve; as a rule, active = well fitted inhibition curve with a large enough effect (not every such curve was filed as active); inconclusive = small, poorly fitted or top-dose-only effect, or another doubt; inactive = no such curve, though single readings can be large or run the other way. Shown is part of a subset that was picked to be rich in actives.
# Biological target: 15-hydroxyprostaglandin dehydrogenase [NAD(+)] (Homo sapiens) (UniProt P15428)
# Assay: qHTS Assay for Inhibitors of HPGD (15-Hydroxyprostaglandin Dehydrogenase)
# Settings: purified HPGD, NADH fluorescence kinetic, PGE2 substrate; activity change, negative = inhibition: active compounds read low
# Summary of the method: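 20 nM HPGD preincubated 15 min at room temperature with compound in 50 mM Tris-HCl pH 8, 0.01% Tween 20. Started with 1 mM NAD+ and 30 uM prostaglandin E2; NADH fluorescence (360/450 nm) read 5 times over 30-s intervals, last minus first.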
# % is scaled to controls: 0 for no effect and ±100 for the full control effect; potency is read from the fitted curve at half-maximal effect.
# 15-hydroxyprostaglandin dehydrogenase [NAD(+)] (Homo sapiens), sequence (P15428 whole entry, looked up): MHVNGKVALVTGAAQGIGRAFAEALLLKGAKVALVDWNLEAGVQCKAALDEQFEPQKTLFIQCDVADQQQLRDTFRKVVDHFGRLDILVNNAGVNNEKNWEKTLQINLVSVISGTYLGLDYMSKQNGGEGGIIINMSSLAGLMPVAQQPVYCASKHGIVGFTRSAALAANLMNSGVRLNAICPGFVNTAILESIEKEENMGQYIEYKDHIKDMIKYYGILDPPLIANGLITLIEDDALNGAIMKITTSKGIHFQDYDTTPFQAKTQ
Structure (SMILES),"activity change, negative = inhibition",Potency
COc1ccc(-n2nnc3c(=O)n(CC(=O)N4CCC(Cc5ccccc5)CC4)cnc32)cc1,-23.8% (inactive),–
O=C(OC1CCOC1=O)c1cccc(S(=O)(=O)Nc2ccc(F)cc2)c1 (stereo not drawn),-0.633% (inactive),–
CCOc1ccc(NC(=O)CCC(=O)n2nc(C)cc2C)cc1,-8.1% (inactive),–
CCOP(=O)(OCC)C(Nc1cccc(C)c1)c1ccc(F)cc1 (stereo not drawn),-7.61% (inactive),–
Cc1ccc(-c2csc(-c3c[nH]c4ccccc34)n2)cc1,-7.14% (inactive),–
O=C(O)c1cc(Cl)c(Cl)cc1C(=O)Nc1cccc2ncccc12,-16.7% (inactive),–
Cc1cc(C)cc(NC(=S)NCCCN2CCOCC2)c1,-3.2% (inactive),–
C/C(CCC(=O)OC[C@H]1O[C@H](C#Cc2ccccc2)C=C[C@@H]1Oc1ccc(C)cc1)=N\OC[C@@H](O)[C@H]1O[C@@H]2OC(C)(C)O[C@@H]2[C@H]1O,-19.5% (inactive),–
Cc1ccc(Nc2nnc(SCC(=O)c3cc4ccccc4o3)s2)cc1C,-14.9% (inactive),–
C/C=C(\C)C(=O)O[C@H]1CC(C)=C2C(=O)C=C(C)C2[C@@H]2OC(=O)[C@@](C)(OC(=O)C=C(C)C)C21 (stereo partly drawn),-7.62% (inactive),–
Cc1ccc(S(=O)(=O)C2C(=O)NC3(C)CC2c2ccccc2O3)cc1 (stereo not drawn),-19.6% (inactive),–
CC(C)=C1SC(N2CCN(c3cccc(C)c3)CC2)=NC1=O,-16.6% (inactive),–
Cc1ccc2nsnc2c1NC(=O)c1ccccc1[N+](=O)[O-],-15.8% (inactive),–
CCCCC1N2CC3([N+](=O)[O-])CN1CC([N+](=O)[O-])(C2)C3(C)C (stereo not drawn),-8.6% (inactive),–
O=C(O)c1ccc2c(c1)C(=O)N(NC(=O)c1ccc(O)cc1)C2=O,-11% (inactive),–
CCCCOc1ccc(C(=O)NCC(=O)OCC(=O)N2CCN(S(=O)(=O)c3ccc(C)cc3C)CC2)cc1,-0.54% (inactive),–
COc1ccc(-c2cn(-c3ccc(OC)cc3)c(=S)[nH]2)cc1,–,25.1 µM (active)
O=C(N/N=C/c1coc2ccccc2c1=O)c1cc2ccccc2o1,-20% (inactive),–
Cc1cccc(C)c1NC(=O)C(c1ccccc1)N1CC(=O)Nc2ccccc21 (stereo not drawn),-5.54% (inactive),–
Cc1c(/C=N/N2C(=O)C3C4C=CC(C4)C3C2=O)c2ccccc2n1C (stereo not drawn),-1.58% (inactive),–
O=C(Oc1ccccc1)c1ccc2nccnc2c1,-13% (inactive),–

Structure (SMILES),"activity change, negative = inhibition",Potency
Cn1c(NC(=O)c2ccc3c(c2)OCO3)cc(=O)n(C)c1=O,-14.1% (inactive),–
CC(C)(C)C1CCC(=NNC(=O)c2ccc(Br)o2)CC1 (stereo not drawn),-11.4% (inactive),–
C=CCNC(=O)/C(=C\c1cccc([N+](=O)[O-])c1)NC(=O)c1ccccc1,-14.6% (inactive),–
CCN(CC)S(=O)(=O)c1cccc(-c2n[nH]c(=S)n2/N=C/c2ccc(C(=O)OC)cc2)c1,–,6.31 µM (active)
COCCCNC(=S)NC(=O)c1ccc([N+](=O)[O-])cc1,-5.32% (inactive),–
C=CCn1c(SCc2ccc(Cl)c(Cl)c2)nnc1C(CO)NC(=O)c1ccc(OC)cc1 (stereo not drawn),-18.7% (inactive),–
O=C(Nc1ccccc1)c1cc2ccccc2[nH]1,-6.75% (inactive),–
CCOc1ccc(-c2n[nH]c(=S)n2/N=C/c2cc3c(cc2[N+](=O)[O-])OCO3)cc1,–,3.55 µM (active)
Cc1ccsc1C(=O)N/N=C/c1ccc([N+](=O)[O-])cc1,-12.4% (inactive),–
Cc1cccc(C(=O)NC(=S)N2CCN(c3ccc([N+](=O)[O-])cc3)CC2)c1,-19.1% (inactive),–
O=C(C(=O)N1CCc2ccccc2C1)N1CCc2ccccc2C1,-4.51% (inactive),–
Cn1c(=O)c2c(nc(Br)n2CCSc2nc3ccccc3o2)n(C)c1=O,–,31.6 µM (active)
CC(C)(C)C(=O)N1CCC[C@@]1(CO)C(=O)O,-2.24% (inactive),–
O=C1N(c2ccc(Cl)cc2)C(c2ccc(Cl)cc2)N2CCCN12 (stereo not drawn),4.12% (inactive),–
O=C(NCc1ccco1)c1sc2cccc(F)c2c1Cl,–,3.98 µM (active)
Cc1c(NC(=O)CCCOc2ccccc2)cccc1[N+](=O)[O-],-12.9% (inactive),–
O=C(NCc1ccccn1)c1cc(-c2ccccc2Cl)on1,–,14.1 µM (active)
C[C@@]12CCC(=O)C=C1CC[C@H]1C2[C@@H](O)C[C@]2(C)[C@@H]1CC[C@@]2(O)C(=O)COC(=O)C1CCCC1 (stereo partly drawn),2.72% (inactive),–
CCOc1ccccc1C(=O)NCc1ccco1,–,22.4 µM (active)
O=C(CSCc1ccc(Cl)cc1)N1CCCCC1,–,15.8 µM (active)
Cc1cc(SCC(=O)c2ccccc2)nc(SCC(=O)c2ccccc2)n1,–,28.2 µM (active)

Structure (SMILES),"activity change, negative = inhibition",Potency
CCCCNS(=O)(=O)c1ccc2nc(SCC(=O)Nc3cc(C)cc(C)c3)[nH]c2c1,-21.1% (inactive),–
CCC(C)C(=O)Nc1cc([N+](=O)[O-])ccc1Cl (stereo not drawn),-1.06% (inactive),–
CC(=O)Nc1ccc(/C(C)=N/NC(=O)CN(c2ccccc2Br)S(C)(=O)=O)cc1,-3.71% (inactive),–
CCOC(=O)Nc1ccccc1N1C(=O)c2ccccc2C1=O,-2.62% (inactive),–
COc1ccc(Br)cc1CN(C)CC(=O)Nc1cc(Cl)cc(Cl)c1,-12.1% (inactive),–
COc1cccc2c(O)cc(=O)n(C)c12,-2.82% (inactive),–
Cc1ccccc1CN(c1ccc(C(=O)NCC2CCCO2)cc1)S(C)(=O)=O (stereo not drawn),-4.02% (inactive),–
CCOc1ccc(/C=N/OCC(=O)NCc2cccs2)cc1,–,15.8 µM (active)
CC(=O)Nc1ccc(S(=O)(=O)NCCc2ccccc2)cc1,-7.41% (inactive),–
c1ccc(CSc2nnc(-c3ccco3)c(-c3ccco3)n2)cc1,–,4.47 µM (active)
O=C(Nc1ccc2nc3n(c(=O)c2c1)CCCCC3)c1ccccc1Cl,-20.5% (inactive),–
S=C(NCc1ccc(Cl)cc1)NC1CCCCC1,-2.44% (inactive),–
Cc1ccc2[nH]c(=O)c(CC=C(Cl)Cl)c(C)c2c1,-6.58% (inactive),–
COc1ccc(N2CCN(Cc3cc(=O)oc4ccc5ccccc5c34)CC2)cc1,-9.86% (inactive),–
Nc1nnc(SCC(=O)Nc2ccc3nc(SCC(=O)Nc4ccccc4)sc3c2)s1,–,4.47 µM (active)
COCCCNC(=S)NC(=O)c1ccccc1,-5.04% (inactive),–
Cc1nc2ccc(S(=O)(=O)NC(C(=O)N3CCCCCC3)C(C)C)cc2s1 (stereo not drawn),-2.12% (inactive),–
C=CCC1CCC(=O)N2CCCC12 (stereo not drawn),-1.41% (inactive),–
Cc1ccnc(NC(=O)c2ccoc2C)c1,-2.58% (inactive),–
CCCC/S(C)=N/S(=O)(=O)c1ccc(C)cc1 (stereo not drawn),1.3% (inactive),–
Nc1nc(SCC(=O)NNc2c(Cl)cc(Cl)cc2Cl)n[nH]1,–,35.5 µM (active)
